Only a selection was taken, and hits are over-represented in it overall.
Dicer inh: human Dicer pre-microRNA cleavage inhibition. Q9UPY3. cat-ELCCA pre-miR-21 Dicer processing, chemiluminescence; hits give high values. z-score at 25 µM. 6% of 47,000 active. AID 1347074; in the data active = z-score above about 3, passing the limit was not always enough;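 also: plate controls were vehicle for no effect and no enzyme for full effect; higher signal means more uncleaved substrate so more Dicer inhibition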
Target sequence (Q9UPY3 whole entry, looked up): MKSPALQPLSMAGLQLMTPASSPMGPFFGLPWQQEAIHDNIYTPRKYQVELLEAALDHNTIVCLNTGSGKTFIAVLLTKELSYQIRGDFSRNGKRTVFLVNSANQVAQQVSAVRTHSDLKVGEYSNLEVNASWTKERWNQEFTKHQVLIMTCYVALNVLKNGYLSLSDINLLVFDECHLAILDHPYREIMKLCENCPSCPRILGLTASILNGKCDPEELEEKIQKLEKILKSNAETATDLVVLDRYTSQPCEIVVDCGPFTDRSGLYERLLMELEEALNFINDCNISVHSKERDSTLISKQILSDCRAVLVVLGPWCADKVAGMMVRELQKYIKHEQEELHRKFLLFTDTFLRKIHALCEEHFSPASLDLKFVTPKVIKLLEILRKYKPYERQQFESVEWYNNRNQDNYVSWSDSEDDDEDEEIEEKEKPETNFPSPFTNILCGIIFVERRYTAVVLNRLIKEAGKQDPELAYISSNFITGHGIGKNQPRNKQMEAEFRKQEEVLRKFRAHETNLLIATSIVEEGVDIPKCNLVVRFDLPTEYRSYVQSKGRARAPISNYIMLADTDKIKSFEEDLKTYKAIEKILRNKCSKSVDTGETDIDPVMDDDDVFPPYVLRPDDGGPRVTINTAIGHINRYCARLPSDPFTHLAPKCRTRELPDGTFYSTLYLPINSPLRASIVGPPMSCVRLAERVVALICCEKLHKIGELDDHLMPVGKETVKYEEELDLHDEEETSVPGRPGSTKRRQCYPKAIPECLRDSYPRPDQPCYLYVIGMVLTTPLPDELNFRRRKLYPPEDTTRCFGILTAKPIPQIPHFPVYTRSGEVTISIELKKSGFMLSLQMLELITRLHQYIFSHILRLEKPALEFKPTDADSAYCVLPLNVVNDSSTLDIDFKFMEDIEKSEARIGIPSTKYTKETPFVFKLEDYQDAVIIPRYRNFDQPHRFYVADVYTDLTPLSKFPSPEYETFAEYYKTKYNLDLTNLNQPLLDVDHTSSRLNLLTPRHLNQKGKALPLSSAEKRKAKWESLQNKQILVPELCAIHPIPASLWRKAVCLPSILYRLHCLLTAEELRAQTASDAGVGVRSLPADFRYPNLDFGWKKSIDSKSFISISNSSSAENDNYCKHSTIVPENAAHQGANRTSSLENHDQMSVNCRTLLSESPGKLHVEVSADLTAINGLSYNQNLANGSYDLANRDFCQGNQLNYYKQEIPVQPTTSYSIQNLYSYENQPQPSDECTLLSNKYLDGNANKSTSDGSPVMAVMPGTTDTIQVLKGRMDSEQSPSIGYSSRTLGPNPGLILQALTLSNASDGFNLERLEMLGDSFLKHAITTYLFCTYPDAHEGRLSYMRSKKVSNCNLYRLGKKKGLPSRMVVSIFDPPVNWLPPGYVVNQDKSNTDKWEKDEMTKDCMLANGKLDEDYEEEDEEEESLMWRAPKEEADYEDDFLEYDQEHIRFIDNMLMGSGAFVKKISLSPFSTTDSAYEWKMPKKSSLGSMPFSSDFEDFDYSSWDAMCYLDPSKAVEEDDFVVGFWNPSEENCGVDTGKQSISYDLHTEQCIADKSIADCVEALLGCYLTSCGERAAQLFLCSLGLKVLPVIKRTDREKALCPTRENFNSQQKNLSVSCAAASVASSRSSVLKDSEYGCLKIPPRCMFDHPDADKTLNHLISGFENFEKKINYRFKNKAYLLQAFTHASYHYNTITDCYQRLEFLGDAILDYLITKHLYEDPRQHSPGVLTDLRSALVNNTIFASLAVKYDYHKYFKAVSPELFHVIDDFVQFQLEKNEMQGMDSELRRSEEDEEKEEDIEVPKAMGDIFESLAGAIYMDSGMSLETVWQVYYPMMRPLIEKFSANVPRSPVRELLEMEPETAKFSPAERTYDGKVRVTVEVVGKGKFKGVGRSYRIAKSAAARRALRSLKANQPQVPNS
Starred values were filed as active, the others as inactive.

SMILES | Dicer inh
O=C(NCCN1CCCC1=O)Nc1ccccc1 | 1.5
CCCCNc1ncc2c(n1)CC(c1ccc(C(C)(C)C)cc1)CC2=O (centres undefined) | -0.81
COc1ccccc1-c1coc2cc(OC(=O)c3ccc(Cl)cc3)ccc2c1=O | -0.87
Cc1cc2nc(-c3ccncc3)cc(C(F)(F)F)n2n1 | 2
COc1ccc(C2=NN3C(C2)c2ccccc2OC3c2ccncc2)cc1 (centres undefined) | 2.1
COC(=O)c1ccc(S(=O)(=O)N(Cc2ccccc2)Cc2ccccc2)n1C | 0.11
O=C(CN1C(=O)/C(=C\c2ccc(OCc3ccccc3)cc2)N=C1c1ccccc1)c1cccs1 | -1.9
CCOC(=O)c1ccc(-n2sc3c(c2=S)-c2ccccc2NC3(C)C)cc1 | 0.62
O=C1NC(c2cccc(Br)c2)Nc2ccccc21 (centres undefined) | 2.1
Clc1ccc2nc(NC3=NCN(CCN4CCOCC4)CN3)nc(-c3ccccc3)c2c1 | -0.33
COC(=O)c1ccc(N2C(=O)C3ON(c4ccccc4)C(c4ccc(OC)cc4OC)C3C2=O)cc1 (centres undefined) | -0.46
CCOC(=O)C1=C(C)Nc2nc3ccccc3n2C1c1cc(OC)ccc1OC (centres undefined) | -0.1
O=C1c2ccccc2C(=O)N1CNc1ccc(Oc2ccc(Cl)cc2)cc1 | 5.3
NC(=O)C1CCN(C(=O)CCC(=O)O)CC1 | 3.5*
O=C(CCc1ccccc1)NNc1ccc(F)cc1F | -1.4
CCOc1cc(C2C(C#N)=C(C)NC3=C2C(=O)CC(c2ccccc2)C3)ccc1OC(C)=O (centres undefined) | 0.1
O=C1CCCc2c1nc(-c1ccccc1)n2O | -0.1
Cn1c(=O)[nH]c(=O)c2c1nc(NCCCN1CCOCC1)n2CCCc1ccccc1 | -0.64
O=C(OC(c1ccco1)c1nccc2ccccc12)c1ccccc1 (centres undefined) | -0.31
O=[N+]([O-])c1ccc(N2CCCN(S(=O)(=O)c3ccccc3)CC2)nc1 | -0.82
COC(=O)c1c(C)oc(C)c1S(=O)(=O)N(Cc1ccccc1)C(C)C | -1
O=C(O)CC(C(=O)NCc1ccccc1)C1=CCCCC1 (centres undefined) | -0.15
Cc1cc(NC(=O)NCc2cccnc2)no1 | -1.1
N/C(=N/S(=O)(=O)c1cc(C(F)(F)F)cc(C(F)(F)F)c1)c1ccc(Cl)cc1 | 1.9
N#CCSc1ncccc1C(F)(F)F | 2.3
SMILES | Dicer inh
Cn1c(=O)c2c(nc(NC3CCCC3)n2Cc2cccc(Br)c2)n(C)c1=O | -1
Cc1cc2nc(-c3cc(N)ccc3Cl)oc2cc1C | -1.8
CC(=O)Nc1ccc(NC(=O)c2nccnc2C(=O)O)cn1 | -0.06
O/N=C1\CCCc2[nH]c3ccccc3c21 | 5.1*
O=C(COc1ccccc1Br)Nc1ccc2c(c1)OCO2 | 1
CC1=C(C(=O)OCC2CCCO2)C(c2cccc(C)c2)C2=C(CC(C)(C)CC2=O)N1 (centres undefined) | 2.2
C/C(=N\NC(=S)Nc1ccc(F)cc1)c1ccco1 | 0.88
O=C(NC(=S)Nc1c(Cl)cc(Cl)cc1Cl)c1ccccc1 | -1.2
O=C1NCCCCC1NS(=O)(=O)c1cc(S(=O)(=O)c2ccccc2)cs1 (centres undefined) | 1.1
CC(C)C1C(=O)CC(c2ccccc2)NC1c1ccccc1 (centres undefined) | 0.45
NC(=Nc1cc(Cl)ccc1Cl)SCc1ccccc1 | 1.4
Cc1ccc(OCCSc2nc3ncnc(N)c3[nH]2)c(C(C)C)c1 | 3.6*
N#Cc1cc(NC(=O)c2ccc(Cl)cc2)c(=O)n2c1[nH]c1ccccc12 | 1.3
Cc1nn(CC(O)CN2c3ccccc3Sc3ccccc32)c(C)c1Br (centres undefined) | -2
CNC(=S)N/N=C(/N)c1ccccn1 | 4.3*
Cn1c(=O)c2c(nc3n2CCCN3C(C)(C)CO)n(C)c1=O | -0.75
COc1cc(/C=N/N=C2/SC(CC(=O)O)C(=O)N2C)cc(OC)c1OC (centres undefined) | 2.5
O=C1CCC(=O)N1c1nccs1 | 3.2*
Cn1c(=O)c(C(=O)NCc2ccccn2)c(O)c2ccccc21 | 10*
O=c1c(N2CCCCC2)c(N2CCCCC2)c1=O | 7.3*
COc1c(Br)csc1C(=O)O/N=C(\N)c1ccc(C(F)(F)F)cc1 | 0.43
Cc1cc(C)nc(NC(=S)Nc2cccc(F)c2)c1 | 0.95
CC(=O)c1ccc(C#CC(C)(C)O)s1 | -0.68
OC(CNC1CCCCC1)CNC1CCCCC1 | 42
O=C(CSc1nc2ccccc2nc1N1CCOCC1)NCC1CCCO1 (centres undefined) | 3*
SMILES | Dicer inh
Cc1ccc(S(=O)(=O)n2ccc3cc(N)ccc32)cc1 | 5.7*
Cc1ccc(NC(=O)N2CCNC2=O)c(C)c1 | -0.89
O=C(COc1ccccc1OC(=O)c1ccc(Cl)cc1)NCc1ccccc1Cl | -1.5
CCNC(=S)Nc1sc(C)c(C)c1C(=O)OCC | 5.3*
N[C@@H](C(=O)N[C@@H]1C(=O)N2C(C(=O)O)=C(Cl)CC[C@H]12)c1ccccc1 | -1.1
Cc1ccc2oc(-c3cc(N)ccc3Cl)nc2c1 | 2.7
